Mdm2-MdmX inh: inhibitors of human Mdm2-MdmX association, primary screen, cell-based, luminescence, split luciferase, SaOS-2, uHTS. Protein Mdm4 (Homo sapiens) + E3 ubiquitin-protein ligase Mdm2 (Homo sapiens), …. inhibition, % at 8 µM. SaOS-2 split-luciferase Mdm2/MdmX complementation. hit rate 3% among 330,000;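 active means inhibition of at least 50% at 8 µM in the primary screen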
KKLEB cytotox: cytotoxicity in KKLEB CF airway cells, primary screen, cytotoxicity control for CF NF-kB inhibitor project, cell-based, uHTS, fluorescence assay plates. hit rate 0.36% among 360,000. activity change (cytotoxicity), % at 5 µM. KKLEB CF airway cells viability, ATPlite luminescence, overnight; hits give low values; cells stimulated with P. aeruginosa culture filtrate;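 active means corrected activity change at or below -50% at 5 µM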
CF NFkB inh: inhibitors of PAF-induced NF-kB signaling, primary screen, cell-based, GFP fluorescence, uHTS | KKLEB NF-kB-GFP reporter, GFP fluorescence overnight | inhibition, % at 5 µM | AID 588850, 2011 | hit rate 0.86% among 360,000;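 active means at least 50% inhibition at 5 µM, scaled per plate between neutral and stimulator controls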;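 further: PAF is a Pseudomonas aeruginosa culture filtrate used as stimulus; plate controls were PAF-stimulated DMSO wells for no effect and unstimulated DMSO wells for full effect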
ABHD5 PLIN5 PPI: ABHD5-PLIN5 interaction inhibitors, primary screen, cell lysate, split luciferase complementation, luminescence; Perilipin-5 (Homo sapiens) + 1-acylglycerol-3-phosphate O-acyltransferase ABHD5 (Homo …; Split G. princeps luciferase complementation, 4 h; inhibition, % at 4 µM; AID 602281, 2012; hit rate 0.78% among 360,000;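 active means inhibition above the mean inhibition across every tested compound plus 3 SD, cut at about 22% in these data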;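 further: 0% = DMSO only wells and the 100% control is not disclosed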
HIF-2a block: HIF-2a reporter inhibitors, primary screen, luminescence, 786-0 RCC cells | 786-0 RCC cells HIF-2a reporter, luciferase luminescence, overnight | inhibition, % at 18.8 µM | hit rate 0.72% among 360,000 | AID 624352, 2012;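 active means inhibition of the luminescence signal of 40% or more relative to plate controls, in a single-dose primary screen at 18.75 µM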
Peg3 promoter: Peg3 promoter-driven luciferase inhibitors, primary screen, cell-based, HeLa, luciferase luminescence. inhibition, % at 20 µM. hit rate 1.7% among 360,000. HeLa PEG-Prom luciferase reporter, overnight;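 active means inhibition of at least 50% at 20 µM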
The depositor's hits bear a star; . = no result shown. Shown are actives, neighbours in structure and some others; about 4.6% of the full set was active somewhere.

SMILES	Mdm2-MdmX inh	KKLEB cytotox	CF NFkB inh	ABHD5 PLIN5 PPI	HIF-2a block	Peg3 promoter
CCOC(=O)CSc1nc2sc(C)c(C)c2c(=O)[nH]1	20	-15	11	9	9	7
Cc1nc(NC(=O)C2CC2)sc1C(=O)Nc1ccccc1Cl	-39	4	22	10	-248	-169
C#CCOCCOCCOCCNc1nc(N2CCOCC2)nc(N2CCN(C(=O)CCCCCCCCCCNC(=O)[C@@H]([C@H](C)CC)n3cc(CCCCCN)nn3)CC2)n1	32	8	1	27*	-2	53*
CCOC(=O)c1ccc(NC(=O)c2ccc(C)c(S(=O)(=O)N3CCOCC3)c2)cc1	15	14	-11	1	14	93*
NNC(=S)Nc1ccc(S(=O)(=O)N2CCCCC2)cc1	13	10	7	-5	17	6
COC(=O)c1cc(S(=O)(=O)n2nc(C)c(Br)c2C)c(Cl)cc1Cl	34	-16	-21	2	37	87*
O=C1c2nccnc2C(=O)N1c1ccc(C(F)(F)F)cc1	-14	4	-3	3	18	-7
CCOC(=O)c1c(C)n(C)c2ccc(OC)c(NC(=O)CN3CCSCC3)c12	11	7	-5	1	-7	77*
CCN(CC)/C(=N\S(=O)(=O)c1ccc(F)cc1)c1ccccc1	-4	0	1	1	18	22
COc1cc(NC(=O)c2ccc([N+](=O)[O-])o2)ccc1NC(=O)c1cccs1	25	-3	-29	-1	-14	59*
O=C(O)c1ccccc1C(=O)Nc1ccc(Oc2cccc3ccccc23)cc1	.	20	7	-4	78*	20
NC(COCc1ccccc1)c1csc(NC(=O)Nc2cccc(C(F)(F)F)c2)n1 (stereo not drawn)	.	-83*	86*	-1	12	100*
CCn1cc(C(=O)NCCCOC)c(=O)c2cc(S(=O)(=O)N3CCCC3)ccc21	28	18	-32	-5	16	10
Cc1nc2ccccc2nc1N/N=C/c1ccc(O)cc1	-36	10	-6	9	-140	-158
COC(=O)C(Cc1ccccc1)NC(=O)C(CC(C)C)NC(=O)OC(C)(C)C (stereo not drawn)	1	-4	-4	4	8	11
Cc1ccccc1N(C(=O)c1snc(C(N)=O)c1N)C(C(=O)NCC1CCCO1)c1ccc(F)cc1 (stereo not drawn)	11	7	-7	-3	13	15
O=C(O)CCCCCN1C(=O)/C(=C/c2cn(-c3ccccc3)nc2-c2cccs2)SC1=S	.	-9	68*	-3	-11	4
N#Cc1c(C#N)c(SSc2c(C#N)c(C#N)c(N)n2-c2ccccc2)n(-c2ccccc2)c1N	.	-89*	88*	-6	7	105*
Cc1cccc(NC(=O)COC(=O)CN2C(=O)c3ccccc3C2=O)c1C	.	-8	6	-9	-3	15
C/C(=N\Nc1ccc(Cl)c(C(=O)O)c1)c1ccccn1	6	11	-14	-3	-13	-1
CCN(c1ccccc1)S(=O)(=O)c1cccc(C(=O)Nc2ccc(C)cn2)c1	22	0	-1	1	9	16
CCNC(=O)c1ccccc1SCc1ccccc1	-23	9	-3	-5	-5	21
Cc1ccc([C@H]2N[C@]3(CCCN(Cc4ccc(C(F)(F)F)cc4)C3=O)[C@H]3C(=O)N(Cc4ccccc4)C(=O)[C@@H]23)cc1	.	-4	-8	-17	2	9
COc1ccc(CN(C)C(=O)c2cc(-c3ccccc3)nc3ccc(C)cc23)c(OC)c1	.	-10	12	6	-35	98*
O=Nc1c(O)n(Cc2cccc(C(F)(F)F)c2)c2ccccc12	36	-16	51*	-2	28	38
SMILES	Mdm2-MdmX inh	KKLEB cytotox	CF NFkB inh	ABHD5 PLIN5 PPI	HIF-2a block	Peg3 promoter
Cc1cc(C)c(C(O)c2ncc(-c3cccc4ccccc34)[nH]2)c(C)c1 (stereo not drawn)	.	-24	30	2	1	20
COc1ccc2cc(CO)c3cc(OC)c(OC)cc3c2c1	42	0	4	-2	16	41
Cc1cc(N/N=C/c2ccc(O)c(C)c2O)nc(-c2ccccc2O)n1	.	-102*	104*	2	-51	69*
NC(=S)NN=Cc1nccc2c(C(F)(F)F)cccc12	.	-38	70*	-16	-145	19
Fc1ccc(-c2nc3ccc(Br)cn3c2Cc2ccccc2C(F)(F)F)cc1	.	-28	38	6	-162	-110
CCOC(=O)N1CCN(c2ncnc3scc(-c4ccc(Cl)cc4)c23)CC1	27	-10	29	4	1	35
CC(=O)NC(c1cccc([N+](=O)[O-])c1)c1c(OC(C)=O)ccc2ccccc12 (stereo not drawn)	6	16	2	1	19	21
Cc1cccc(N2CCN(CCCNC(=O)C3CCCN(c4ncnc5c4nc4n5CCCCC4)C3)CC2C)c1 (stereo not drawn)	45	11	-4	-1	12	60*
NC(=S)NN=C1c2ccccc2-c2c(F)c(F)c(F)c(F)c21	.	-25	9	-21	13	96*
CC1(C(=O)NS(=O)(=O)c2ccc(Br)cc2)CCN1C(=O)Cc1cccs1 (stereo not drawn)	.	-2	0	3	6	12
CC(=O)OCC(=O)[C@@]1(O)CC[C@H]2[C@@H]3CCC4=CC(=O)C=C[C@]4(C)[C@@]3(F)[C@@H](O)C[C@@]21C	-32	-16	65*	-1	23	4
Cn1c(C(=O)OCC(=O)NCc2ccco2)cc2sccc21	-8	-1	17	23*	8	10
CN1CCN(c2ccc(NC(=S)NC(=O)c3cccc4ccccc34)cc2)CC1	25	0	-31	5	-38	69*
CS(=O)(=O)c1ccc(Cl)c(NC(=O)CSc2nc3ccccc3c(=O)n2Cc2ccco2)c1	46	-54*	43	8	15	29
O=C(CSc1nnc(-c2ccccn2)n1Cc1ccco1)c1ccc(-c2ccccc2)cc1	18	-1	-9	57*	18	19
